Compound activity as filed in PubChem.
This is a sample that favours compounds with a hit; in the whole collection about 0.92% have one here.
MEP2 TOR yeast – yeast TOR pathway MEP2-GFP modulation; GFP response vs DMSO, % at 10 µM; actives 0.51% (n = 330,000); S. cerevisiae MEP2-GFP strain, flow cytometry GFP, 3 h; 100% = DMSO control level;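 active = GFP response versus DMSO above a set limit, roughly screen mean plus 3 SD, cut at about 180% in these data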;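 also: median GFP fluorescence of the barcode-gated MEP2-GFP cells per well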
RPL19A-GFP yeast – modulators of TOR pathway RPL19A-GFP in S. cerevisiae. S. cerevisiae RPL19A-GFP strain, flow cytometry, 3 h; active compounds read low. percent response vs DMSO, % at 10 µM. actives 0.3% (n = 330,000). AID 2025;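 active = percent response vs DMSO below 50%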;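 also: median channel GFP fluorescence of the barcoded RPL19A-GFP strain; ratio of sample median GFP to plate DMSO average so 100% = DMSO; lower means less RPL19A-GFP as with rapamycin TOR inhibition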
CIT2-GFP yeast – yeast TOR pathway CIT2-GFP modulation; S. cerevisiae CIT2-GFP strain, flow cytometry, 3 h; 100 means same as DMSO wells; GFP response vs DMSO, % at 10 µM; actives 0.065% (n = 320,000); AID 2029;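 active = GFP response relative to DMSO above a set limit, near the screen mean plus 3 SD, cut at about 150% in these data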;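 also: ratio of well median GFP fluorescence to mean of DMSO wells on the plate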
AGP1-GFP MLPCN – yeast TOR pathway AGP1-GFP modulation; S. cerevisiae AGP1-GFP multiplex flow cytometry, 3 h; GFP as percent of DMSO wells; GFP response vs DMSO, % at 10 µM; AID 2066; actives 0.02% (n = 320,000);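 active = GFP response relative to DMSO above a set limit, near screen average plus 3 SD, cut at about 150% in these data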;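 also: median GFP channel fluorescence of the gated AGP1 strain per well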
LAP4 TOR yeast – alters LAP4-GFP fluorescence in TOR pathway yeast screen. AID 2023. S. cerevisiae LAP4-GFP multiplex, flow cytometry GFP, 3 h; median GFP as percent of DMSO wells. actives 0.34% (n = 320,000). GFP response vs DMSO, % at 10 µM;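 active = GFP response vs DMSO above a set limit, about the screen mean plus 3 SD, cut at about 150% in these data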
LAP4-GFP pick2 – yeast LAP4-GFP modulation, second cherry pick; shares compounds with LAP4 TOR yeast; S. cerevisiae LAP4-GFP strain, flow cytometry GFP, 3 h; GFP response vs DMSO, % at 10 µM; actives 20% (n = 590); AID 2621;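 active = GFP signal as percent of the solvent control above about 150%, meaning raised reporter expression, limit read from the data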;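 also: ratio of well median GFP fluorescence to plate DMSO mean so 100% = DMSO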
MEP2-GFP pick2 – yeast MEP2-GFP modulation, second cherry pick. actives 10% (n = 590). shares compounds with LAP4 TOR yeast. GFP response vs DMSO, % at 10 µM. S. cerevisiae MEP2-GFP strain, flow cytometry GFP, 3 h;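 active = GFP signal above 150% of the solvent control wells, that is a rise of more than half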;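 also: median channel GFP fluorescence of all gated yeast cells per well; ratio of median GFP to plate DMSO average so 100% = DMSO level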
RPL19A-GFP pick2 – yeast RPL19A-GFP TOR reporter modulation, second cherry pick | shares compounds with LAP4 TOR yeast | S. cerevisiae RPL19A-GFP strain, flow cytometry GFP, 3 h; active compounds read low; 100% means same as DMSO wells | GFP response vs DMSO, % at 10 µM | actives 3% (n = 590) | AID 2623;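 active = under 65% GFP response relative to DMSO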;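 also: median GFP channel fluorescence per well over the all cells gate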
CIT2 GFP CP2 – reconfirmed modulator of CIT2-GFP TOR reporter in yeast. GFP response vs DMSO, % at 10 µM. AID 2624. S. cerevisiae CIT2-GFP strain, flow cytometry GFP, 3 h; DMSO control wells read 100%. actives 8% (n = 590). shares compounds with LAP4 TOR yeast;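 active = GFP response vs DMSO above about 150%, limit read from the data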;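 also: median green fluorescence per well over all gated yeast cells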
AGP1 GFP CP2 – reconfirmed modulator of AGP1-GFP TOR reporter in yeast | 590 tested, under 10 active | percent response vs DMSO, % at 10 µM | shares compounds with LAP4 TOR yeast | AID 2643 | S. cerevisiae AGP1-GFP strain, flow cytometry GFP, 3 h;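 active = over 150 percent of DMSO response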;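 also: median GFP channel fluorescence over all cells without mother daughter split; sample median GFP divided by mean DMSO control so 100% equals DMSO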
s288c autofluor – yeast s288c autofluorescence artifact, counter-screen | shares compounds with LAP4 TOR yeast | S. cerevisiae s288c, 520 nm autofluorescence, flow cytometry, 3 h; active compounds read high; zero means same as solvent-only cells | fluorescence change (kMESF span) at 33 µM | 610 tested, under 10 active | AID 2757;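 active = fluorescence span over the dose series, or activity score, above about 33, limit read from the data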
Yeast autofl DR – counter-screen for autofluorescence of TOR hits in yeast s288c. shares compounds with LAP4 TOR yeast. S. cerevisiae s288c parental, compound autofluorescence, flow cytometry, 3 h. fluorescence change (span) at 33 µM. 110 tested, under 10 active;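 active = fluorescence change span, or the activity score built from it, above 25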
TORC1 bypass gr – wildtype yeast growth loss with TORC1 bypass cells unaffected. growth rating (0-3) at 30 µM. shares compounds with LAP4 TOR yeast. 120 tested, under 10 active. S. cerevisiae BY4741 spot growth rating, 48-72 h; active compounds read low. AID 504456;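 active = growth rating at most 1 for wild type yeast while the TORC1 bypass strain still grows fully, rated 3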
* = called active by the depositor; u = inconclusive; x = no result given; [ ] = another dose, or the depositor's remark.

SMILES	MEP2 TOR yeast	RPL19A-GFP yeast	CIT2-GFP yeast	AGP1-GFP MLPCN	LAP4 TOR yeast	s288c autofluor	others
O=C(Oc1cc(=O)n2ccccc2n1)c1ccccc1	98	95	92	83	107	x
Cc1cc(-c2cc(C(=O)NCc3ccccc3)on2)nc(NCC2CC2)n1	113	100	96	100	109	x	LAP4-GFP pick2=102;MEP2-GFP pick2=97;RPL19A-GFP pick2=98;CIT2 GFP CP2=100;AGP1 GFP CP2=98
O=C(COc1ccc2ccc(=O)oc2c1)Nc1ccc(N2CCOCC2)cc1	102	100	100	96	100	x
CCOC(=O)Cc1n[nH]c(=O)c2ccccc12	93	96	101	104	97	x
Cc1ccc2c(c1)c(/C=C/c1cc[n+](C)cc1)c(C)n2C	289*	127	206*	117	198*	16
CCc1ccc(/C=C/C(=O)c2cc(Br)ccc(=O)c2O)cc1	109	93	78	68	146	8.2	LAP4-GFP pick2=156*;MEP2-GFP pick2=122;RPL19A-GFP pick2=78;CIT2 GFP CP2=146;AGP1 GFP CP2=77
CCCNC(=O)NC(=O)CSc1ccc2c(c1)OCCO2	107	93	101	104	100	x
Cc1ccc(/C=C2\SC(=S)N(CCC(=O)NNC(=O)c3ccc(O)cc3)C2=O)cc1	106	103	101	110	102	x
CC1Cc2ccccc2N1C(=O)CCS(=O)(=O)c1ccc2c(c1)NC(=O)CS2 (stereo unspecified)	111	100	109	106	114	x
CS(=O)(=O)N1CCN(c2nnc(-c3ccccc3)c3ccccc23)CC1	230*[may fluoresce violet]	57	u	u	89	x
Cc1ccccc1OCc1ccc(C(=O)N2CC(C)OC(C)C2)o1 (stereo unspecified)	104	104	87	97	92	x
CCCNc1nc(C)cc(-c2cc(C(=O)Nc3ccccc3)on2)n1	94	100	94	89	104	x	LAP4-GFP pick2=102;MEP2-GFP pick2=108;RPL19A-GFP pick2=97;CIT2 GFP CP2=101;AGP1 GFP CP2=104
CCS(=O)(=O)c1ccc2c(c1)N(S(=O)(=O)c1cccs1)CC(C(=O)O)O2 (stereo unspecified)	98	97	125	109	105	x
CCCN1CCN(C(=O)c2oc3ccccc3c2NC(=O)COc2ccc(OC)cc2)CC1	102	31*	77	26	80	x
COc1ccc(NC(=O)CC(C)=O)c(OC)c1	x	x	x	x	x	x	LAP4-GFP pick2=100;MEP2-GFP pick2=93;RPL19A-GFP pick2=101;CIT2 GFP CP2=104;AGP1 GFP CP2=98
COC(=O)c1c(C)[nH]c(C(=O)CSc2ncnc3sc(-c4ccccc4)cc23)c1C	107	101	93	97	93	x
CC(C)C[C@]1(c2ccccc2)ON(c2ccccc2C(F)(F)F)C1=O	89	100	97	74	88	-0.1	LAP4-GFP pick2=104;MEP2-GFP pick2=100;RPL19A-GFP pick2=105;CIT2 GFP CP2=112;AGP1 GFP CP2=99
COc1ccc(C=C2C(=O)c3ccccc3C2=O)cc1O	100	97	97	100	104	0.3	LAP4-GFP pick2=94;MEP2-GFP pick2=97;RPL19A-GFP pick2=103;CIT2 GFP CP2=103;AGP1 GFP CP2=95
O=[N+]([O-])c1cc(O)c2ncccc2c1	104	101	124	98	169*	0.71	Yeast autofl DR=1.9;TORC1 bypass gr=3
CCOC(=O)c1nn(-c2ccc(OCC)cc2)c2nc(-c3ccco3)c(C#N)c(=O)n12	130	64	100	82	96	x	LAP4-GFP pick2=97;MEP2-GFP pick2=105;RPL19A-GFP pick2=100;CIT2 GFP CP2=103;AGP1 GFP CP2=103
CCc1ccc(C2=NN(S(C)(=O)=O)C(c3cccs3)C2)cc1 (stereo unspecified)	378*	131	230*	128	258*	x	LAP4-GFP pick2=253*;MEP2-GFP pick2=484*;RPL19A-GFP pick2=132;CIT2 GFP CP2=384*;AGP1 GFP CP2=132
CCS(=O)(=O)N1CCC(C(=O)Nc2ccc3c(c2)CCC3)CC1	101	95	154*	116	91	x	LAP4-GFP pick2=98;MEP2-GFP pick2=102;RPL19A-GFP pick2=100;CIT2 GFP CP2=97;AGP1 GFP CP2=100
CCSc1nnc(NC(=O)c2ccccn2)s1	104	100	97	84	175*	0.51	Yeast autofl DR=0.16;TORC1 bypass gr=0
Cc1ccc2[nH]c(C)c(/C=C/c3cc[n+](C)cc3)c2c1	344*	124	224*	110	209*	17
CC(=O)Nc1c(-c2ccccc2)c2cc(Br)ccc2[nH]c1=O	105	107	113	103	95	x
SMILES	MEP2 TOR yeast	RPL19A-GFP yeast	CIT2-GFP yeast	AGP1-GFP MLPCN	LAP4 TOR yeast	s288c autofluor	others
N=C1S/C(=C\c2ccco2)C(=O)N1c1nccs1	108	101	72	76	168*	0.1
CC(Cc1ccccc1)NC(=O)CSc1nc2nc3c(cc2c(=O)n1-c1ccccc1)COC(C)(C)C3 (stereo unspecified)	94	96	103	96	99	x
Cc1cccn2c(=O)c3cc(C#N)c(=NC(=O)c4ccco4)n(Cc4ccco4)c3nc12	135	80	u	19	104	x
Cc1ccc(N=Nc2ccc(O)c3ncccc23)cc1	99	92	79	87	157*	0.2	LAP4-GFP pick2=188*;MEP2-GFP pick2=122;RPL19A-GFP pick2=103;CIT2 GFP CP2=150*;AGP1 GFP CP2=100
Clc1cc(Cl)cc(Nc2cc(Oc3cccc(Cl)c3)nc(NCc3ccccc3)n2)c1	x	x	x	x	x	x	Yeast autofl DR=0.16;TORC1 bypass gr=3
CSc1cccc(NC(=O)CCCn2c(=O)c3cccn3c3cccnc32)c1	106	101	97	102	110	x
N/C(=N\OC(=O)c1ccccc1Cl)c1ccc(Cl)cc1	104	88	169*	79	143	0.9
CC(=O)N[C@@H](Cc1c[nH]c2ccccc12)C(=O)OCc1cc(C(F)(F)F)cc(C(F)(F)F)c1	166	79	101	113	160*	x	LAP4-GFP pick2=100;MEP2-GFP pick2=101;RPL19A-GFP pick2=99;CIT2 GFP CP2=100;AGP1 GFP CP2=97
Clc1ccc(N=c2ssnc2Cl)cc1	88	86	83	81	156*	1.8	Yeast autofl DR=0.52;TORC1 bypass gr=3
